Assay results taken from PubChem BioAssay (NCATS).
Records with an inconclusive call do not appear. Calls of active or inactive are those of the source. Calls follow the shape of the dose curve; as a rule, active = well fitted activation curve with a large enough effect; inconclusive = small, poorly fitted or top-dose-only effect; inactive = flat fitted curve, though single readings scatter. Where a SMILES comes first, the peptide text is derived from it. [ ]: non-standard residue; d: D form.

test: Primary redox qHTS assay for identification of artifact compounds. (AID 1845223); conditions: Amplex Red/HRP redox cycling with DTT, fluorescence; series mostly up to 53.8 µM; redox activity (% of DA3003): at the top concentration
From the text: PI: Alexander Tropsha Ph.D.
UNC Eshelman School of Pharmacy
University of North Carolina, Chapel Hill, North Carolina
Hits from high-throughput screening (HTS) of chemical libraries are often false positives due to their interference with the assay detection technology. In response to this problem, we generated the largest publicly available library of chemical liabilities and developed a free webtool to predict HTS artifacts, both of which are described herein. More specifically, we generated, curated, and integrated HTS datasets for thiol reactivity, redox activity, and luciferase (firefly and nano) activity. Using these curated datasets, we developed and validated several Quantitative Structure-Interference Relationship (QSIR) models to predict nuisance behavior. […] These models were employed for virtual profiling of the National Center for Advancing Translational Science's (NCATS) in-house library, and 256 compounds for each assay were selected for the experimental validation of nuisance behavior. The BA for these external predictions ranged from 58 to 78% for compounds within the applicability domains of the models. […] The models developed in this study, along with aggregation models previously developed by our group (SCAM Detective) were implemented in "Liability Predictor," an online tool which may be used as part of chemical library design or for triaging HTS hits. Both the models and the curated datasets are publicly available at https://liability.mml.unc.edu/.
SEQUENCE No. (e.g., 1, 2, 3, etc.); […] (e.g., Cells, Incubation, Reagent, etc.); VALUE; DESCRIPTION.
1; Reagent; 3 uL; Amplex Red and HRP mixture.
2; Compounds and control; 16 nL; Kalypsis pin tool (Wako USA) equipped with a 1536-well pin head. […]
6; Detection; Fluorescence, ViewLux microplate reader, 525 nm excitation, 598 nm emission.
NOTES (numbers refer to Sequence numbers above)
1. 3 uL of a mixture containing Amplex Red (25 uM final concentration) and horseradish peroxidase (HRP; 250 mU/mL final concentration) in assay buffer (HBSS) was dispensed into all wells of a 1536-well assay plate (solid-bottom black plate; Greiner Bio One, Monroe, NC).
2. A Wako Pin-tool (Wako Automation, Richmond, VA) was used to transfer 16 nL of compounds (consisting of 7-plates in qHTS format, final concentration range 18.3 nM to 114 uM) or control DA3003 (final concentration range 1.22 nM to 40 uM).
3. 15 min. incubation at room temperature protected from light.
4. 1 uL of DTT (prepared fresh; final concentration 250 uM) was dispensed for a final assay volume of 4 uL.
5. Plates were centrifuged (121xg, 15 seconds) and incubated for 30 minutes at room temperature protected from light.
6. Samples were read for fluorescence (Ex/Em = 525(20)/598(25) nm) on a ViewLux CCD imager (PerkinElmer). Data were normalized to DMSO (0% activity) and DA3003 (10 uM final concentration; 100% activity) and the resulting percent inhibition data were fitted to a 4-parameter Hill equation using NCATS in-house software.

SMILES	redox activity (% of DA3003)	Potency
C[C@@H]1CC[C@]2(C(=O)O)CC[C@]3(C)C(=CCC4[C@]5(C)C(CC[C@]43C)C(C)(C)[C@@H](O)[C@H](O)[C@@H]5O)C2[C@]1(C)O (stereo not given in full)	6.32% [at 25.6 µM] (inactive)	–
C=CC(C)(O)CC/C=C(\C)C(=O)OCC1OC(OC2CCC3(C)C(CCC4(C)C3CC=C3C5CC(C)(C)C(O)CC5(C(=O)O)CCC34C)C2(C)C)C(O)C(OC2OC(CO)C(O)C(OC3OC(CO)C(O)C(OC4OC(COC5OC(CO)C(O)C(O)C5O)C(O)C(O)C4O)C3O)C2O)C1O (stereo not given)	18.5% [at 11.5 µM] (inactive)	–
CC(=O)N[C@H](Cc1ccc(O)cc1)C(=O)N[C@H](CCCN=C(N)N)C(=O)N[C@H](Cc1ccccc1)C(N)=O (Ac-[dY]-[dR]-[dF]-NH2)	-3.18% (inactive)	–
CCC(C)(O)C(O)C(=O)OCc1ccc(O[C@@H]2O[C@H](CO)[C@@H](O)[C@H](O)[C@H]2O)cc1 (stereo not given in full)	-17.2% [at 25.6 µM] (inactive)	–
Cc1cc(C)cc(NC(=O)Cc2ccc(OC(C)(C)C(=O)O)cc2)c1	-2.66% (inactive)	–
CCC[C@@H]1C[C@@H](C(=O)N[C@H](C(C)Cl)[C@H]2O[C@H](SC)[C@H](O)[C@@H](O)[C@H]2O)N(C)C1 (stereo not given in full)	13.8% (inactive)	–
CC1=C(CC(=O)O)c2cc(F)ccc2C1=Cc1ccc(S(C)(=O)=O)cc1	4.64% (inactive)	–
CO/N=C(/C(=O)N[C@@H]1C(=O)N2C(C(=O)O)=C(CSC(=O)c3ccco3)CS[C@H]12)c1csc(N)n1	10.3% (inactive)	–
C[C@@H]1C/C=C/C=C\C=C\C=C\[C@H](O[C@@H]2O[C@H](C)[C@@H](O)[C@H](N)[C@@H]2O)C[C@@H]2O[C@](O)(C[C@@H](O)C[C@H]3O[C@@H]3/C=C/C(=O)O1)C[C@H](O)[C@H]2C(=O)O	-6.1% [at 25.6 µM] (inactive)	–
c1ccc(C(OC2CCN(CCCc3nn[nH]n3)CC2)c2ccccc2)cc1	-4.1% (inactive)	–
COc1ccc2c(c1)O[C@H](O[C@@H]1O[C@H](CO)[C@@H](O)[C@H](O)[C@H]1O)C(=O)N2	-11.2% (inactive)	–
C[C@@H]1O[C@@H](OC[C@H]2O[C@@H](OCCc3ccccc3)[C@H](O)[C@@H](O)[C@@H]2O)[C@H](O)[C@H](O)[C@H]1O	-17.1% [at 25.6 µM] (inactive)	–
COC(=O)C1=CO[C@@H](O[C@@H]2O[C@H](COC(=O)/C=C/c3cc(OC)c(O)c(OC)c3)[C@@H](O)[C@H](O)[C@H]2O)[C@@H]2C(CO)=CC[C@H]12	-11.5% [at 25.6 µM] (inactive)	–
CC(=O)OC[C@@]12[C@H](O)C[C@]3(C)C(=CCC4[C@@]5(C)CC[C@H](O[C@@H]6O[C@H](C(=O)O)[C@@H](O[C@@H]7O[C@H](CO)[C@@H](O)[C@H](O)[C@H]7O)[C@H](O)[C@H]6O[C@@H]6O[C@H](CO)[C@@H](O)[C@H](O)[C@H]6O)[C@](C)(CO)C5CC[C@]43C)[C@@H]1CC(C)(C)[C@@H](OC(C)=O)[C@@H]2O (stereo not given in full)	7.21% [at 11.5 µM] (inactive)	–
CON(C)C(=O)N1N=C(c2cc(F)ccc2F)S[C@@]1(CCCN)c1ccccc1	1.29% (inactive)	–
O=C(O)C[C@@H](NC(=O)c1cc(-c2ccc(-c3ccncc3)cc2)cs1)c1ccccc1	12.3% (inactive)	–
N[C@H]1C[C@H]1c1ccc(-c2cccc(O)c2)cc1	–	inactive
O=C(/C=C/c1ccc(O)cc1)O[C@H]1[C@@H]2C=CO[C@@H](O[C@@H]3O[C@H](CO)[C@@H](O)[C@H](O)[C@H]3O)[C@@H]2[C@@]2(CO)O[C@@H]12	-0.173% [at 25.6 µM] (inactive)	–
COc1cc(C2Oc3c(O)cc(CCCO)cc3C2CO)ccc1O[C@H]1O[C@H](C)[C@@H](O)[C@H](O)[C@@H]1O (stereo not given in full)	-16.1% [at 25.6 µM] (inactive)	–
C[C@@H]1C(=O)O[C@H]2CC34[C@H]5C[C@@H](C(C)(C)C)C36[C@@H](OC(=O)[C@@H]6O)O[C@@]4(C(=O)O5)[C@]21O (stereo not given in full)	-16.1% [at 25.6 µM] (inactive)	–

SMILES	redox activity (% of DA3003)	Potency
CC(=O)O[C@@]1(C)C[C@@H](O)[C@]2(O)C=CO[C@@H](O[C@@H]3O[C@H](CO)[C@@H](O)[C@H](O)[C@H]3O)[C@@H]21	-17% [at 25.6 µM] (inactive)	–
COc1c(C)c(OCC=C(C)C)cc2c1C(=O)NC2=O	-2.87% (inactive)	–
c1nc(NC2CCCCCC2)c2cc(CNC[C@H]3CCCO3)sc2n1	1.3% (inactive)	–
C/C1=C\C[C@H](O[C@@H]2O[C@H](CO)[C@@H](O)[C@H](O)[C@H]2O)/C(C)=C/[C@H]2OC(=O)[C@H](C)[C@@H]2CC1	-2.22% [at 25.6 µM] (inactive)	–
NCc1c[nH]c(=S)n1C1CCc2c(F)cc(F)cc2C1 (stereo not given)	-3.81% (inactive)	–
c1ccc(Cc2ncc3c(n2)CCNCC3)cc1	0.397% (inactive)	–
O=C(NCC(=O)N1CC[C@H](NC2CCC(O)(c3ccc(-c4ncccn4)cn3)CC2)C1)c1cccc(C(F)(F)F)c1 (stereo not given in full)	3.58% (inactive)	–
C=C1CCC2(OC1)OC1CC3C4CC=C5CC(O)CC(O[C@@H]6OC[C@@H](O)[C@H](O)[C@H]6O)C5(C)C4CCC3(C)C1(O)C2C (stereo not given in full)	-3.33% [at 25.6 µM] (inactive)	–
COc1cc([C@H]2OC[C@]3(OC(C)=O)[C@@H](c4ccc(O[C@@H]5O[C@H](CO)[C@@H](O)[C@H](O)[C@H]5O)c(OC)c4)OC[C@H]23)ccc1O	-0.0796% [at 25.6 µM] (inactive)	–
CC(C)CNC(=O)/C=C/CCCCc1ccc2c(c1)OCO2	-2.44% (inactive)	–
O=C(O)C[C@H]1CCC(=O)[C@@H]1C/C=C\CCOC1OC(CO)C(O)C(O)C1O (stereo not given in full)	-0.498% (inactive)	–
CC1=CC(=O)CC(C)(C)C1(O)CCC(C)O (stereo not given)	2.11% (inactive)	–
COc1ccccc1CC(C(=O)O)N(C)C(=O)c1ccccc1 (stereo not given)	1.44% (inactive)	–
C[C@]12CCC(=O)C=C1[C@@H](O)C[C@@H]1[C@@H]2[C@@H](O)C[C@@]2(C)[C@H]1CC[C@]2(O)C(=O)CO	-3.66% (inactive)	–
O=S(=O)(Nc1ccc(C(O)(C(F)(F)F)C(F)(F)F)cc1)c1cccs1	-1.74% (inactive)	–
O=C(/C=C/c1ccc(O)cc1)OCC1=C[C@@H](O)[C@@H]2C=CO[C@@H](O[C@@H]3O[C@H](CO)[C@@H](O)[C@H](O)[C@H]3O)[C@H]12	-0.336% [at 25.6 µM] (inactive)	–
CC(=C/C(=O)O)/C=C/[C@]1(O)[C@@]2(C)CO[C@]1(C)C[C@H](O[C@@H]1O[C@H](CO)[C@@H](O)[C@H](O)[C@H]1O)C2	-9.07% [at 25.6 µM] (inactive)	–
CC1(C)CC(=O)N(CCCCN2CCN(c3ncccn3)CC2)C(=O)C1	9.48% (inactive)	–
COc1cc(/C=C/C(=O)OC(C)(C)C(OC2OC(CO)C(O)C(O)C2O)C(=O)OCc2ccc(OC3OC(CO)C(O)C(O)C3O)cc2)ccc1O (stereo not given)	-11.1% [at 25.6 µM] (inactive)	–
C=CC(C)(O)CC/C=C(/C)C(=O)OC1C(OC2OCC(OC3OC(CO)C(O)C(O)C3O)C(OC3OCC(O)C(OC4OC(C)C(O)C(O)C4O)C3O)C2O)COC(OC(=O)C23CCC(C)(C)CC2C2=CCC4C5(C)CCC(OC6OC(CO)C(OC7OC(CO)C(O)C(OC8OCC(O)C(O)C8O)C7O)C(O)C6O)C(C)(C)C5CCC4(C)C2(C)CC3O)C1O (stereo not given)	3.8% [at 6.41 µM] (inactive)	–
